Consider 34 compounds from ChEMBL document CHEMBL1961873, “Compounds: GSK PKIS; Assays: Nanosyn kinase panel” (2012).

By inhibition is commonly meant the relative decrease from the control value, in per cent.
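Also: values are mean percent inhibition of FGFR4.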

The target in this assay is Fibroblast growth factor receptor 4 (Homo sapiens) (UniProt P22455). To be noted: at 0.1 µM.
Chain of Fibroblast growth factor receptor 4 (Homo sapiens) (P22455 22-802 limits assumed): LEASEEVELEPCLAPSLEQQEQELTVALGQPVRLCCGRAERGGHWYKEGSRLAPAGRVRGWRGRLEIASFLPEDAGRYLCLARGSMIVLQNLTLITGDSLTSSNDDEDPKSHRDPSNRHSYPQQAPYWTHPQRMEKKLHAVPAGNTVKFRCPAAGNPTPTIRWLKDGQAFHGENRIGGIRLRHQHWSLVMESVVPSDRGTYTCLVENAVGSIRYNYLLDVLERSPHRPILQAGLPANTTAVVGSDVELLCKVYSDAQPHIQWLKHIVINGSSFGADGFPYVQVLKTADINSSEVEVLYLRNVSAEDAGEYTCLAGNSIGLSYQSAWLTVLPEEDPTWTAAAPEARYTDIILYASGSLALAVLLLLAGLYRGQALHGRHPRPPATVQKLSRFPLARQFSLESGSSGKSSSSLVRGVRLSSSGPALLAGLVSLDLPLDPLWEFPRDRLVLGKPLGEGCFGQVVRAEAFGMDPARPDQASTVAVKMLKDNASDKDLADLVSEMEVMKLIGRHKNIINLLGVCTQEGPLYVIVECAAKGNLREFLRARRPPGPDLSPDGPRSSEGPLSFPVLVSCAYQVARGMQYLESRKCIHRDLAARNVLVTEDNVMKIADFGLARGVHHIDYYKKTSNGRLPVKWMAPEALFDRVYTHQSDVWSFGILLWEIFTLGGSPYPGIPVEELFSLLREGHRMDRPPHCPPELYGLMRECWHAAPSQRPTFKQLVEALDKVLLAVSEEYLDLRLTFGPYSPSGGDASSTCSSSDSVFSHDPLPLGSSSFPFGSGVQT
In the case of `NS(=O)(=O)c1cccc(-c2cc3ccncc3cc2OCc2ccccc2)c1`, the inhibition is 0.02%.

As to `COc1cc2ncnc(Nc3ccc4c(cnn4Cc4ccccc4)c3)c2cc1OC`, the inhibition was -0.15%.

On to `Cc1ccc2c(c1)/C(=N/Nc1ccc(S(N)(=O)=O)cc1)C(=O)N2`, for which the inhibition was -1.85%.

Turning to `FC(F)(F)c1ccc(-c2nn3ncccc3c2-c2ccnc(Nc3ccc4c(c3)OCCO4)n2)cc1`, the inhibition was 6.29%.

As for `CCCN1CCCC(c2ccc(Nc3nc(Nc4cc(F)ccc4C(N)=O)c4cc[nH]c4n3)c(OC)c2)C1` (centres undefined), the inhibition amounted to 0.72%.

`COc1cccc(-n2ncc3c(N/N=C/c4ccc(C)cc4)ncnc32)c1`: the inhibition was 4.16%.

With `[O-][S+]1CCN(Cc2ccc(-c3ccc4ncnc(Nc5ccc(OCc6ccccc6)c(Cl)c5)c4c3)o2)CC1`, the inhibition was -0.05%.

In the case of `Cc1cc(Cl)cc2c1NC(=O)C2=NNc1ccc(S(N)(=O)=O)cc1`, the inhibition was -0.13%.

`COc1ccc(-c2nn3ncccc3c2-c2ccnc(Nc3cccc(C(F)(F)F)c3)n2)cc1`: the inhibition stood at 1.02%.

In the case of `N#Cc1cccc(Nc2nccc(-c3cnn4ncccc34)n2)c1`, the inhibition is -0.11%.

For `Cc1ccc2c(-c3ccnc(Nc4cccc(C(F)(F)F)c4)n3)c(-c3ccccc3)nn2n1`, the inhibition was determined as 2.15%.

Turning to `Cc1ccc(O)cc1Nc1ccnc2ccc(S(C)(=O)=O)cc12`, the inhibition is -0.45%.

`Cc1ccc(Nc2ccnc(Nc3cccc(C(N)=O)c3)n2)cc1O`: the inhibition is -3.61%.

For `O=C1Nc2ccc(-c3cccnc3)cc2C1=Cc1cc(Br)c(O)c(Br)c1`, the inhibition amounted to 1.39%.

Take `COC(=O)Nc1nc2cc(Oc3ccc(NC(=O)Nc4cccc(Br)c4)cc3)ccc2[nH]1`: the inhibition was -1.88%.

On to `Cc1cc(O)cc(C)c1/C=C/c1cncc(C(=O)N(C)C)c1`, for which the inhibition was -0.32%.

For `COc1ccc2ncnc(Nc3ccc(OCc4ccccc4)cc3)c2c1`, the inhibition is 1.47%.

As for `CS(=O)(=O)Nc1cccc(-c2ccc3c(NC(=O)C4CC4)n[nH]c3c2)c1`, the inhibition was -5.5%.

Consider `COc1cc2ncnc(Nc3ccc(C)c(O)c3)c2cc1OC`, for which the inhibition is -0.45%.

Take `COc1cccc(-n2ncc3c(N/N=C/c4ccc(S(C)(=O)=O)cc4)ncnc32)c1`: the inhibition is -2.71%.

For `Cc1nc(-c2ccccc2)n2nc(NCCCN3CCOCC3)ncc12`, the inhibition is 6.31%.

As for `Nc1nccc(C#Cc2cncnc2Nc2ccc(OCc3cccc(F)c3)c(Cl)c2)n1`, the inhibition amounted to 2.52%.

For the compound `N#Cc1c(NC(=O)c2ccccc2F)sc2c1CCCC2`, the inhibition worked out at 1.12%.

With `CC(C)c1ccc(Nc2nccc(-c3cnn4ncccc34)n2)cc1`, the inhibition worked out at 2.11%.

As for `NS(=O)(=O)c1ccc(NC=C2C(=O)Nc3ccc4ncsc4c32)cc1`, the inhibition is -2.6%.

As to `Cc1cc(-c2ccccn2)cc(C)c1/C=C/c1cncc(-c2nn[nH]n2)c1`, the inhibition was found to be 2.42%.

For the compound `CN(c1ccc(NC(=O)Nc2ccc(OC(F)(F)F)cc2)cc1)c1ccnc(Nc2cccc(S(N)(=O)=O)c2)n1`, the inhibition is -0.53%.

For the compound `COc1cc(/C=N/Nc2ncnc3c2cnn3C(C)C)ccc1O`, the inhibition was -8.41%.

As to `NC(=O)c1cccc(Nc2nccc(Nc3cccc(F)c3)n2)c1`, the inhibition stood at 2.38%.

Regarding `Nc1ccc(C#Cc2cncnc2Nc2ccc(OCc3cccc(F)c3)c(Cl)c2)cc1`, the inhibition was determined as 2.37%.

Consider `O=C(Nc1ccc(Oc2ccc3[nH]c(NC(=O)c4ccco4)nc3c2)cc1)Nc1cc(C(F)(F)F)ccc1F`, for which the inhibition is -1.82%.

Turning to `CC(C)c1ccc2c(c1)NC(=O)/C2=N/Nc1ccc(S(N)(=O)=O)cc1`, the inhibition turned out to be 2.58%.

For the compound `c1ccc(Cc2nc3ccc(Nc4ncnc5ccccc45)cc3[nH]2)cc1`, the inhibition was -1.72%.

Turning to `CCOc1nccc2c1nc(-c1nonc1N)n2CC`, the inhibition is 2.6%.
